Source: PubChem
Shown are actives, neighbours in structure and some others; about 2% of the full set was active somewhere.
hERG WT inh: blocks the wildtype human KCNH2 potassium channel; AID 720551; U2OS, BacMam KCNH2, thallium flux FluxOr; stronger effect = lower value; actives 0.37% (n = 340,000); activity change, % at 1.84 µM; Q12809;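 active = maximum activity change below -70%; inconclusive = maximum activity change between -70% and -50%; inactive = maximum activity change above -50%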
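U2OS cells transduced with wild-type KCNH2 virus are loaded with FluxOr dye for 45 min, and thallium flux is measured in kinetic reads before and after stimulation buffer. Rate constants are normalized to DMSO controls.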
JMJD2E inh: JMJD2E (human) inhibition; JMJD2E catalytic domain, FDH-coupled NADH fluorescence (FDH is formaldehyde dehydrogenase); Potency, µM (series often up to 57.1 µM), usual class: inhibitors; actives 1.6% (n = 230,000); active = well fitted inhibition curve with a large enough effect, not every such curve was filed as active; inconclusive = small, poorly fitted or top-dose-only effect, or another doubt; inactive = no such curve, though single readings can be large or run the other way; note: nearly all actives have a fitted effect of over 50% in size
Target sequence (B2RXH2 1-337 limits assumed): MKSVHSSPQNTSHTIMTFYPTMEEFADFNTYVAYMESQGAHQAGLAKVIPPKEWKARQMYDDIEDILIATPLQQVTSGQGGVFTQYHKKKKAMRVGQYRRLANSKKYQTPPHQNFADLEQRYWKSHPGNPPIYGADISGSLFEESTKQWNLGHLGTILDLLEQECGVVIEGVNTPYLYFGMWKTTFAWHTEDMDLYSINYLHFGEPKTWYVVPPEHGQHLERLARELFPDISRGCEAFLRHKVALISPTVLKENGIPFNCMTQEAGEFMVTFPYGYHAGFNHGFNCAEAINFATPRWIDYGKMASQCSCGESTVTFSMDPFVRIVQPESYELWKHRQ
KCNH2 3.1 block: KCNH2 3.1 (human) potassium channel inhibition; actives 0.95% (n = 340,000); AID 720553; activity change, % (tested at about 1.8 µM); U2OS KCNH2 3.1, thallium flux FluxOr; stronger effect = lower value;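 active = maximum activity change below -70%; inconclusive = maximum activity change from -70% to -50%; inactive = maximum activity change above -50%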;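 note: thallium influx rate constant from kinetic fluorescence after stimulation buffer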
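We transduce U2OS cells with the mutant 3.1 virus, culture them overnight, load FluxOr with Red40 quencher for 45 min, then add stimulation buffer and read kinetically for 2 min to derive a normalized rate constant.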
Six1-Eya2 inh: inhibitors of human Six1/Eya2 interaction. activity change, % (no concentration beside the values). AlphaScreen GST-Six1/His-Eya2 binding, biochemical; stronger effect = lower value. actives 0.56% (n = 360,000). Q15475+O00167. AID 651725
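Homogeneous AlphaScreen proximity assay pairing GST-Six1 with His-tagged Eya2 (added as 5X mix: 250 nM and 500 nM) in 50 mM Tris pH 8.0, 300 mM NaCl, 1 mM TCEP. Glutathione donor and nickel acceptor beads; 1 h, 37 °C, dark.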
CtBP-E1A blk: inhibitors of CtBP/E1A interaction | activity change, % (no concentration beside the values) | AlphaScreen GST-E1A/His-CtBP binding, 1536-well; stronger effect = lower value | AID 651724 | actives 0.49% (n = 340,000)
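AlphaScreen with 125 nM GST-E1A and 125 nM His-CtBP (5X stocks) in Tris pH 8.0, 300 mM NaCl, BSA, Tween 20, TCEP. Compounds preincubated 2 h at 37 deg C, then glutathione donor/nickel acceptor beads added for 1 h at 37 deg C in dark.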
Hits are given with their value; ! = repeats disagree; [ ] = another dose, or the depositor's remark. Cut-off read from the data, not from the text of the source, unless noted: active = activity change below about -65%; inconclusive = mostly about -30% to -63%; inactive = weaker than that.

How did CCCCc1ccc(-c2ccc(C)cc2O)nc1 do in these assays?
hERG WT inh: inactive; JMJD2E inh: inactive; KCNH2 3.1 block: inactive; Six1-Eya2 inh: inactive; CtBP-E1A blk: inactive

How did NNC(=O)c1oc2nc(-c3ccccc3)cc(-c3ccccc3)c2c1N do in these assays?
hERG WT inh: inactive; KCNH2 3.1 block: inactive; Six1-Eya2 inh: inactive; CtBP-E1A blk: inactive

Results for CC(=O)c1cccc(NC(=O)C2CC(c3ccc(F)cc3)=NO2)c1 (stereo not given) ?
hERG WT inh: inactive; JMJD2E inh: inactive; KCNH2 3.1 block: inactive; Six1-Eya2 inh: inactive; CtBP-E1A blk: inactive

What do the screens show for `O=C(Nc1ccc(Br)cc1F)c1nc[nH]c1C(=O)N1CCc2ccccc2C1`?
hERG WT inh: inactive; KCNH2 3.1 block: inactive; Six1-Eya2 inh: inactive; CtBP-E1A blk: inactive

Results for CSc1ccc(/C=N/NC(=O)CN2CCN(Cc3ccc(C)cc3)CC2)cc1 ?
hERG WT inh: inactive; JMJD2E inh: inactive; KCNH2 3.1 block: -113; Six1-Eya2 inh: inactive; CtBP-E1A blk: inactive

Results for COc1ccc(/C=C/C2=CCN(Cc3ccc(OC)cc3)CC2)cc1 ?
hERG WT inh: inactive; JMJD2E inh: 28.2µM; KCNH2 3.1 block: -78.8; Six1-Eya2 inh: inactive; CtBP-E1A blk: inactive

Results for COc1ccc(NC(=O)CCS(=O)(=O)c2ccc3c(c2)oc(=O)n3C)cc1 ?
hERG WT inh: inactive; KCNH2 3.1 block: inactive; Six1-Eya2 inh: inactive; CtBP-E1A blk: inactive

Results for CCCNC(=O)c1ccc(N2CCC3(CC2)CC(c2ccccc2)=NO3)c(NC(=O)Cc2ccc(F)cc2)c1 ?
hERG WT inh: inconclusive; KCNH2 3.1 block: -76.7; Six1-Eya2 inh: inactive; CtBP-E1A blk: inactive

Results for COc1cccc(/C=N/NC(=O)c2nc(-c3ccccc3)cc(-c3ccccc3)n2)c1O ?
hERG WT inh: inactive; JMJD2E inh: inactive; KCNH2 3.1 block: inactive; Six1-Eya2 inh: inactive; CtBP-E1A blk: inactive

Results for CCC(C)[C@H](NC(=O)OC(C)(C)C)C(=O)N/N=C/c1cccc2nccnc12 (stereo not given in full) ?
hERG WT inh: inactive; JMJD2E inh: inconclusive; KCNH2 3.1 block: inactive; Six1-Eya2 inh: inactive; CtBP-E1A blk: inactive

What do the screens show for `COc1ccc(CC(=O)c2ccc(OC3OC(CO)C(O)C(O)C3O)cc2O)cc1` (stereo not given)?
hERG WT inh: -95.0; KCNH2 3.1 block: inactive; Six1-Eya2 inh: inactive; CtBP-E1A blk: inactive

How did CCOC(=O)c1cnc2c(CC)cccc2c1NCCCN1CCOCC1 do in these assays?
hERG WT inh: inactive; KCNH2 3.1 block: -74; Six1-Eya2 inh: inactive

What do the screens show for `CSc1ccc(/C=C(/NC(=O)c2ccccc2)C(=O)NCCCn2ccnc2)cc1`?
hERG WT inh: inactive; KCNH2 3.1 block: inconclusive; Six1-Eya2 inh: inactive; CtBP-E1A blk: inactive

Results for Cc1ccccc1NC(=O)c1c(C)[nH]c(=S)c(C#N)c1-c1ccco1 ?
hERG WT inh: inactive; JMJD2E inh: inactive; KCNH2 3.1 block: inactive; Six1-Eya2 inh: inactive; CtBP-E1A blk: inactive

What do the screens show for `CCOC(=O)c1cc(C(=O)OCC)cc(-n2c(C)cc(C(=O)CN3CCOCC3)c2C)c1`?
hERG WT inh: inactive; JMJD2E inh: 13µM; KCNH2 3.1 block: inactive; Six1-Eya2 inh: inactive; CtBP-E1A blk: inactive

How did O=C(COC(=O)C1CCN(c2ccc(C(F)(F)F)cn2)CC1)Nc1ncc(Cl)cc1Cl do in these assays?
hERG WT inh: inactive; KCNH2 3.1 block: -71; Six1-Eya2 inh: inactive; CtBP-E1A blk: inactive

Results for COC(=O)c1ccc(C2Nc3cccc4cccc(c34)N2)cc1 ?
hERG WT inh: inactive; JMJD2E inh: 8.91µM; KCNH2 3.1 block: inactive; Six1-Eya2 inh: inactive; CtBP-E1A blk: inactive

How did O=C(CCN1CCN(c2ccccc2F)CC1)c1ccc(Br)cc1 do in these assays?
hERG WT inh: inactive; JMJD2E inh: 25.1µM; KCNH2 3.1 block: inactive; Six1-Eya2 inh: inactive; CtBP-E1A blk: inactive

How did CCOc1cccc(-c2nnc3sc(-c4cc(OC)c(OC)cc4OC)nn23)c1 do in these assays?
JMJD2E inh: inactive

How did O=C(CNC(=O)c1ccccc1Br)N/N=C/c1cc(Br)ccc1O do in these assays?
hERG WT inh: inactive; JMJD2E inh: inconclusive; KCNH2 3.1 block: inactive; Six1-Eya2 inh: inconclusive; CtBP-E1A blk: -72.9

How did O=c1cc(CN2CCN(C/C=C/c3ccccc3)CC2)c2cc(O)ccc2o1 do in these assays?
hERG WT inh: -132.9; JMJD2E inh: inactive; KCNH2 3.1 block: -98.6; Six1-Eya2 inh: inactive; CtBP-E1A blk: inconclusive

Results for C#CCOC(=O)C[N+](C)(C)C/C=C/c1ccccc1 ?
hERG WT inh: inactive; JMJD2E inh: inactive; KCNH2 3.1 block: inactive; Six1-Eya2 inh: inactive; CtBP-E1A blk: inactive

How did Cc1ccc(NC(=O)CSc2nnc(-c3ccco3)o2)cc1 do in these assays?
hERG WT inh: inactive; JMJD2E inh: inactive; KCNH2 3.1 block: inactive; Six1-Eya2 inh: inactive; CtBP-E1A blk: inactive

How did COC(=O)C(C(=O)N1CCN(C)CC1)C1CCCCCC1 (stereo not given) do in these assays?
hERG WT inh: inactive; JMJD2E inh: inactive; KCNH2 3.1 block: inactive; Six1-Eya2 inh: inactive; CtBP-E1A blk: inactive

What do the screens show for `S=C(NCc1ccccn1)Nc1ccc(Cl)c(Cl)c1`?
hERG WT inh: inactive; JMJD2E inh: inactive; Six1-Eya2 inh: inactive; CtBP-E1A blk: inactive

What do the screens show for `COc1cccc(/C=N/NC(=O)CNC(=O)COc2cccc(C)c2)c1O`?
hERG WT inh: inactive; JMJD2E inh: 2.82µM; KCNH2 3.1 block: inactive; Six1-Eya2 inh: -72.9

How did COc1cc2c(cc1OC)-c1cc(NC3CCCCCC3)nc(=O)n1CC2 do in these assays?
hERG WT inh: inactive; JMJD2E inh: inconclusive; KCNH2 3.1 block: inactive; Six1-Eya2 inh: -70.9; CtBP-E1A blk: inconclusive

What do the screens show for `CC(C)CNC(=S)N1CCN(C)CC1`?
hERG WT inh: inactive; JMJD2E inh: inactive; KCNH2 3.1 block: inactive; Six1-Eya2 inh: inactive; CtBP-E1A blk: inactive

How did Cc1ccc(/C=N/Nc2cc(C)nc(NCc3ccccc3)n2)cc1 do in these assays?
hERG WT inh: inactive; JMJD2E inh: inactive; KCNH2 3.1 block: -79.5; Six1-Eya2 inh: inactive; CtBP-E1A blk: inactive

What do the screens show for `FC(F)(F)c1cc(CO[C@H]2CCCN[C@H]2c2ccccc2)cc(C(F)(F)F)c1`?
JMJD2E inh: inactive

How did Cc1ccc2[nH]c(=O)c(-c3nc4cc(C)ccn4c3NCc3ccco3)cc2c1 do in these assays?
hERG WT inh: inactive; JMJD2E inh: 3.16µM; KCNH2 3.1 block: inactive; Six1-Eya2 inh: inactive; CtBP-E1A blk: inactive

What do the screens show for `C=CCN=c1scc(-c2ccc3c(c2)NC(=O)CO3)n1/N=C(\C)c1ccccn1`?
hERG WT inh: inactive; JMJD2E inh: inactive; KCNH2 3.1 block: -95.4; Six1-Eya2 inh: inactive; CtBP-E1A blk: inactive

Results for CN(Cc1cccnc1)Cc1cn(Cc2ccccc2)nc1-c1ccc2c(c1)OCO2 ?
hERG WT inh: inactive; JMJD2E inh: inconclusive; KCNH2 3.1 block: inactive; Six1-Eya2 inh: inactive; CtBP-E1A blk: inactive

How did COc1nc(N(C)S(=O)(=O)c2ccc(C)cc2)nc(C)c1Br do in these assays?
hERG WT inh: inactive; KCNH2 3.1 block: inactive; Six1-Eya2 inh: inactive

What do the screens show for `Cc1ccc2oc(=O)cc(CN3CCN(C/C=C/c4ccccc4)CC3)c2c1`?
hERG WT inh: inactive; JMJD2E inh: inactive; KCNH2 3.1 block: -102.0; Six1-Eya2 inh: inactive; CtBP-E1A blk: inactive
